Data on 16 molecules can be found in PubChem BioAssay (NCI).

This is part of a sample that, as a whole, favours compounds with a hit. Of some 79,000 tested, about 15% had one in any assay. Values without a mark were called inactive. No stated cut-off is given here; in the data, active means growth inhibition above about 70%; inactive means the rest.

A short description of the assay: NCI Yeast Anticancer Drug Screen. Data for the mlh1 rad18 strain (AID 175). The conditions noted are these: S. cerevisiae mlh1 rad18 strain growth inhibition; at 50.0 µM; stronger effect = higher value. In short, it runs like this:
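Yeast w/ defined DNA-repair lesions; compound exposure; growth vs vehicle controls → % inhibition.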
For the molecule `CCCCCCCCCCCCCBr`, the growth inhibition is 15.8%.

With `O=C1Nc2ccccc2/C1=N\[O-].O=C1Nc2ccccc2/C1=N\[O-].[Cu+2]`, the growth inhibition was -21.1%.

On to `c1ccc2c(c1)N=C(c1ccc3ccccc3c1)CC(c1cccc3ccccc13)S2` (stereo unspecified), for which the growth inhibition is -3.15%.

Regarding `COc1cc(=O)n2c3ccccc3n(C)c2c1C#N`, the growth inhibition was 41.8%.

Regarding `CCCCCC(=O)OC(C)COc1ccccc1` (stereo unspecified), the growth inhibition is 28.6%.

`Cc1c(F)cccc1NC(=O)OC(C)C`: the growth inhibition is 5.1%.

For `Cc1cc(C(F)(F)F)nc2nc3ccccc3n12`, the growth inhibition is 6.2%.

On to `CSc1nc2ncnc(N(C)C)c2[nH]1`, for which the growth inhibition was -16.5%.

Consider `N=C(N)SCc1cccc(Cl)c1`, for which the growth inhibition is -22.6%.

With `O=c1c2ccccc2[nH]c2ccc(Br)cc12`, the growth inhibition was 17.8%.

As to `COc1c(C)c(OCC=C(C)C)cc(CO)c1CO`, the growth inhibition was -84.5%.

For `O=C(N=Nc1c(O)[nH]c2ccccc12)C(=O)N=Nc1c(O)[nH]c2ccccc12`, the growth inhibition is 26.6%.

On to `O=C(O)/C=C(/C(=O)O)c1cccn1Cc1ccccc1`, for which the growth inhibition was 16.4%.

Turning to `O=C(CC1=NC2NN(c3ccccc3)C(=O)C2=C1CC(=O)c1ccc([N+](=O)[O-])cc1)c1ccc([N+](=O)[O-])cc1` (stereo unspecified), the growth inhibition was 32%.

Regarding `CC(C)c1ccc2nc3ccc(C(=O)NCCN(C)C)cn3c(=O)c2c1`, the growth inhibition is 9%.

`CC(=O)Nc1c(Nc2ccc3c(=O)[nH]ccc3c2C)cc[nH]c1=O`: the growth inhibition was 27.5%.
